Molecular target: Fibroblast growth factor 2 (Homo sapiens) (UniProt P09038)
Experiment: FGF2 binders on small-molecule microarrays, primary screen, biochemical, small-molecule microarray, 635/667 nm fluorescence (AID 1133)
Settings: small-molecule microarray binding, FGF2, fluorescence 635/667; higher = more signal

Sequence of Fibroblast growth factor 2 (Homo sapiens) (P09038 whole entry, looked up): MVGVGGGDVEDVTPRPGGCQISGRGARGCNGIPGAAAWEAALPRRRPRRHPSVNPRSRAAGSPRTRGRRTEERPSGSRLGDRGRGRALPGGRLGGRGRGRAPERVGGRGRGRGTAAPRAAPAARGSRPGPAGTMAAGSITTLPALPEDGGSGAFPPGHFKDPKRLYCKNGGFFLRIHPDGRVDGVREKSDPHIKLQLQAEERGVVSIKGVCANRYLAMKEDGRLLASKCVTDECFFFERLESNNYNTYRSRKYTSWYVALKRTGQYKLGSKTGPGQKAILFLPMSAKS

| SMILES | composite z-score |
| --- | --- |
| C=CC[C@H](OC(=O)Nc1ccc(SC)cc1)c1ccc(O)c2ccccc12 | 1.23 |
| O=C1O[C@@H](c2ccccc2)[C@@H](c2ccccc2)N2[C@@H](c3ccc(OCCO)cc3)[C@]3(C(=O)Nc4ccc(C#CC5=CCCCC5)cc43)[C@@H](C(=O)NC[C@H](O)c3ccccc3)[C@H]12 | 1.38 |
| O=C1O[C@H](c2ccccc2)[C@H](c2ccccc2)N2[C@H]1[C@@H](C(=O)O)[C@]1(C(=O)Nc3ccc(C#CCCO)cc31)[C@H]2c1ccccc1OCCO | -0.0212 |
| CC(C)c1ccc(NN2C(C(O)c3ccc(C#N)cc3)C=CC3C(=O)N(c4ccccc4)C(=O)C32)cc1 (stereo not given) | -0.14 |
| C[N+](C)(C)CCCC[C@@H]1NC(=O)[C@@H]2C[C@H](C(=O)NCCCCCCN)[C@H](c3cccc(OCCO)c3)N2C1=O | 0.5 |
| CC(C)[Si]1(C(C)C)OCc2cc(C3CC3)nc(-c3ccc(Oc4ccccc4)cc3)c21 | -0.206 |
| COCCOC(=O)N1C(=O)[C@@]2(c3cc(C#CC4(O)CCCCCC4)ccc31)[C@H](c1ccc(O)cc1)N1[C@H](c3ccccc3)[C@H](c3ccccc3)OC(=O)[C@H]1[C@@H]2C(=O)N1CCN(c2ncccn2)CC1 | 1.32 |
| COC(=O)c1c(CC[C@@H](CO)NC(=O)N[C@@H](C)Cn2cc(-c3ccccn3)nn2)oc(C(C)=O)c1C(=O)OC | 0.707 |
| CCOC(=O)[C@@H]1CCCCN1C(=O)C(=O)OC | 0.894 |
| CN(C)c1ccc(C(O)C2C=CC3C(=O)NC(=O)C3N2Nc2ccccn2)cc1 (stereo not given) | 0.417 |
| CC#CCO[Si](C#Cc1ccccc1)(C(C)C)C(C)C | 0.0353 |
| CC(=O)N1CC2(CC2)CC1c1ccccc1 (stereo not given) | 1.6 |
| COCCOC(=O)N1C(=O)[C@@]2(c3cc(C#CCC(C(=O)OC)C(=O)OC)ccc31)[C@H](c1ccc(OCCO)cc1)N1[C@H](c3ccccc3)[C@H](c3ccccc3)OC(=O)[C@H]1[C@@H]2C(=O)N1CCc2cc(OC)c(OC)cc2C1 | 1.5 |
| C=CCC(OC(C)=O)[C@@H]1[C@@H](N(Cc2cccc3ccccc23)C(=O)Cc2ccc(F)cc2)c2cc(OCCCO)ccc2N1C(=O)c1ccc2ccccc2c1 (stereo not given in full) | -0.328 |
| CN1C2C=C(CCCO)C(C3C(=O)N(C(N)=O)C(=O)C32)C1C1CC1 (stereo not given) | -0.148 |
| CCCN1C(=O)[C@]2(Cc3ccccc31)N=C(c1ccc(OCCCO)cc1)O[C@@H]2c1ccccc1 | 0.716 |
| NCCCCCNC(=O)[C@@H]1C[C@@H]2C(=O)N[C@@H](CCCCN)C(=O)N2[C@@H]1c1ccc(O)cc1 | 1.74 |
| Cc1ccc(C(C)CC(O)C2C=CC3C(=O)N(c4ccccc4)C(=O)C3N2Nc2ccccc2)o1 (stereo not given) | -0.0968 |
| CCCNC(=O)[C@@H]1c2ccccc2C(=O)N(Cc2ccc(OC(F)(F)F)cc2)[C@H]1c1ccc(CO)cc1 | 0.908 |
| CC(C)C(CO)N1C(=O)[C@@H]2[C@H]3C(=O)OCC=C[C@H]3OC23C=CCN(c2ccc(Cl)cc2)C(=O)[C@@H]13 (stereo not given in full) | -0.794 |
| CC(C)c1ccc(NN2C(C(O)c3ccc(F)cc3)C=CC3C(=O)N(c4ccccc4)C(=O)C32)cc1 (stereo not given) | -0.15 |
| OCCCC1=CC(c2ccc(CN3CCCC3)cc2)N(Cc2cc3c(cc2Br)OCO3)CC1 (stereo not given) | 0.262 |
| COc1cc2c(cc1O)C(c1cccs1)N(Cc1cc3c(cc1Br)OCO3)CC2 (stereo not given) | 0.75 |
| CCCNC(=O)[C@@]1(Sc2ccc(C)cc2)CC(=O)N(C2Cc3ccccc3C2)[C@@H]1c1ccc(CO)cc1I | -0.209 |
| CC(C)=C1C(=O)C(c2ccccc2)=C2CN3C(=O)N(CCc4ccccc4)C(=O)[C@]3(Cc3ccc(C(F)(F)F)cc3)[C@H]21 | -1.29 |
| COc1cccc(C)c1NC(=O)O[C@H]1[C@H](OC(=O)Nc2ccccc2-c2ccccc2)[C@H](OC(=O)Nc2ccccc2-c2ccccc2)[C@@H](OC)O[C@@H]1CO | 0.79 |
| COCCCNC(=O)[C@@]1(CCC(=O)OC(C)(C)C)N=C(c2ccc(OCCCO)cc2)O[C@H]1c1ccccc1N=[N+]=[N-] | 1.15 |
| COc1cc2c(cc1O)C(c1ccc(CN3CCCC3)cc1)N(Cc1cc3c(cc1Br)OCO3)CC2 (stereo not given) | -0.73 |
| CCCC[C@@H](O)C1=C(COC)C[C@H]2C(=O)N(C)C(=O)[C@H]2[C@H]1CO | 0.201 |
| COC(=O)C(CC#Cc1ccc2c(c1)[C@]1(C(=O)N2)[C@H](c2ccc(O)cc2)N2[C@H](c3ccccc3)[C@H](c3ccccc3)OC(=O)[C@H]2[C@@H]1C(=O)NC[C@H](O)c1ccccc1)C(=O)OC | 0.551 |

From PubChem BioAssay
